High-throughput results: PubChem BioAssay, National Center for Advancing Translational Sciences (NCATS)
TRPML1 agonist: qHTS for Agonists of the Human Mucolipin Transient Receptor Potential 1 (TRPML1). TRPML1-expressing cells, Ca2+ dye fluorescence, FDSS. activation, % (concentration not given with the values). actives 0.12% (n = 410,000). AID 624414, 2012; in the data active = activation above about 50%; inconclusive = mostly about 30% to 49%; also: 0% is about no effect
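TRPML1-DL cells, Tet-induced overnight (~16 h, 37 degrees C), loaded 45-90 min at room temperature with Ca8 no-wash calcium dye plus quencher. FDSS fluorescence: 10 s baseline, compound pin-transfer, 110 s agonist read, then EC80 54-4 (4uM final) and 110 s antagonist read.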
GLP-1R agonist: qHTS of GLP-1 Receptor Agonists. HEK293 GLP-1R CRE-luciferase, luminescence, 4-6 h; cells express a hypersensitive GLP-1R form. AID 624172, 2012. actives 0.007% (n = 380,000). Glucagon-like peptide 1 receptor (Homo sapiens), P43220. Potency, µM (series often up to 45.6 µM), inactives show top-dose activation, most hits filed as activators; also: potency is read from the fitted curve at half-maximal effect; % of control where 0% means no effect
Target sequence (P43220 whole entry, looked up): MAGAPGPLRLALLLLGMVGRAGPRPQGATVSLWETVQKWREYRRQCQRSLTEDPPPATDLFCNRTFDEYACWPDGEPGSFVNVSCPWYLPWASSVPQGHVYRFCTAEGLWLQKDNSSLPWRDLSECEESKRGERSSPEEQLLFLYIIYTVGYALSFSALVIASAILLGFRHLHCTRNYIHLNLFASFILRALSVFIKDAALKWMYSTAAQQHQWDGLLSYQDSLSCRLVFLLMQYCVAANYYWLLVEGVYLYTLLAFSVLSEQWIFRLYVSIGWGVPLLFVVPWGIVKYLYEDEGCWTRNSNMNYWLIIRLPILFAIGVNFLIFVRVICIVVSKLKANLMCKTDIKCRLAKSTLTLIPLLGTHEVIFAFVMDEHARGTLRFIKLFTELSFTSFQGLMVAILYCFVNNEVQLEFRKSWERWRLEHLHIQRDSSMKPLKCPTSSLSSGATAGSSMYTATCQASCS
GLP1R cytotox: qHTS of GLP-1 Receptor Inverse Agonists: Cytotox Screen. HEK293 cAMP-luciferase reporter cells, luminescence, 24 h. Potency, µM (doses to about 38.3 µM), without a hit: at the top dose activity change, negative = inhibition, most hits filed as inhibitors. actives 0.13% (n = 410,000);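 also: loss of luciferase light is scored as toxicity; potency is read from the fitted curve at half-maximal effect; % is scaled to controls: 0 for no effect and ±100 for the full control effect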
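Quantitative HTS format, 1536 wells, 200 cells/uL seeded. Compounds: 23 nL, 24 h, 37 °C. Detection: luciferase reagent, luminescence at 12 min RT; decreased signal taken as cytotoxic.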
GLP1R inv ag: qHTS of GLP-1 Receptor Inverse Agonists (Inhibition Mode); HEK293 GLP-1R CRE-luciferase, luminescence, 24 h; GLP-1R form is constitutively active; Potency, µM (titrated, usually from 38.3 µM), without a hit: top-dose activity change, negative = inhibition, hits mostly inhibitors; actives 1.6% (n = 410,000); also: potency is read from the fitted curve at half-maximal effect; % is scaled to controls: 0 for no effect and ±100 for the full control effect; nearly all actives have a fitted effect of over 55% in size
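Inverse agonists were sought by their lowering of basal cAMP reporter luciferase output in HEK293 cells stably carrying constitutively active human GLP-1R, after 24 h compound treatment.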
TRPML1 inh: qHTS for Inhibitors of the Human Mucolipin Transient Receptor Potential 1 (TRPML1); activity change, negative = inhibition, % (concentration not given with the values); TRPML1-inducible cells, Ca2+ dye fluorescence, FDSS; hits give low values; inhibition of EC80 agonist-evoked calcium signal; Mucolipin-1 (Homo sapiens), Q9GZU1; actives 0.02% (n = 390,000); in the data active = activity change below about -50%; inconclusive = between about -30% and that limit;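 also: stimulus is agonist 54-4 at its EC80 concentration; % is scaled to controls: 0 for no effect and ±100 for the full control effect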
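Tet-induced TRPML1-DL cells loaded with Ca8 no-wash calcium dye were read kinetically on FDSS. Compound addition was followed by EC80 agonist 54-4 (4 uM final); inhibition was read over 110 s.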
* marks the source's active call; other numbers are inactive results; ? = inconclusive; / = no result given; [ ] = dose if it differs, or a comment. A selection: hits, their analogues and other compounds. The true share with any hit is near 1.8%. Unless noted, calls follow the shape of the dose curve; as a rule, active = well fitted curve in the direction sought with a large enough effect; inconclusive = small, poorly fitted or top-dose-only effect, or another doubt; inactive = no such curve, though single readings can be large; an effect the other way counts as inactive or inconclusive.

SMILES | TRPML1 agonist | GLP-1R agonist | GLP1R cytotox | GLP1R inv ag | TRPML1 inh
COc1ccc(OC)c2sc(N(CCCN(C)C)C(=O)CCS(=O)(=O)c3ccccc3)nc12 | 0.1 | -26.8% | 10µM* | ? | -2.7
CN1CC[C@]23c4c5ccc(O)c4OC2C(O)CCC3[C@H]1C5 (stereo partly specified) | / | -6.6%[96 µM] | / | / | /
C[C@H](CO)N1C[C@H](C)[C@@H](CN(C)S(=O)(=O)c2cccs2)Oc2ccc(NC(=O)Nc3ccc(C(F)(F)F)cc3)cc2C1=O | 0.2 | -1.3% | ? | 8.91µM* | -0.1
Cc1nn(Cc2ccccc2)c(C)c1C(=O)OCC(=O)NCc1ccco1 | -0.2 | -0.1% | -10.5% | 0.8% | -3.8
CCOC(=O)C(O)(c1ccc(N(C)C(=O)COc2ccccc2)cc1)C(F)(F)F (stereo unspecified) | 3.2 | 9.2% | 0.5% | -6.5% | 4.0
Cc1ccc(C(=O)C2CN3CCC2CC3)cc1 (stereo unspecified) | -0.6 | 2.1% | -9.5% | 7.08µM* | -7.4
Cc1ccc(NC(=O)c2cc(-c3cc(Cl)ccc3C)n[nH]2)cc1NS(C)(=O)=O | -0.6 | 7.1% | -17.3% | ? | /
CC1CCN(C(=O)N2c3ccccc3Sc3ccccc32)CC1 | 1.6 | 14.9% | -9.4% | 2µM* | 0.7
C[C@@H]1O[C@@H](O[C@H]2C[C@@H](O)[C@]3(CO)[C@@H]4C(CC[C@]3(O)C2)[C@@]2(O)CC[C@H](C3COC(=O)C3)[C@@]2(C)C[C@H]4O)[C@H](O)[C@H](O)[C@H]1O (stereo partly specified) | -0.4 | -9.8% | ? | 1µM* | -9.6
CN1/C(=C\C=Nc2ccccc2)C(C)(C)c2ccccc21 | 1.8 | -8.1% | ? | ? | -3.0
Cc1ccc(C(=O)/C=C/c2ccccc2[N+](=O)[O-])cc1 | -0.5 | -5.4% | ? | ? | -3.9
N#C/C(=C\c1ccc(N2CCOCC2)o1)c1nc2ccccc2[nH]1 | 60.1* | -13.7% | 51.0% | ? | -13.1
Oc1ccc2c3c1O[C@H]1[C@@H](O)C=CC4[C@@H](C2)NCC[C@@]341 (stereo partly specified) | / | 4.1% | / | / | /
Oc1ccc2c3c1OC1C(O)C=CC4[C@@H](C2)NCC[C@]314 (stereo partly specified) | / | -1.6%[96 µM] | / | / | /
CN1/C(=C\C=C2C(=O)NC(=O)NC2=O)C(C)(C)c2ccccc21 | 81.4* | -5.7% | -7.2% | 18.1% | -10.0
CN1CCN(c2ccc(Nc3ccnc4cc(Cl)ccc34)cc2)CC1 | 0.2 | -2.1% | 3.55µM* | 2µM* | -7.2
CCCCOc1ccc(CN2CCN(CCO)CC2)cc1 | 0.4 | -9.0% | -13.5% | -5.0% | 3.1
CCOC(=O)C(O)(c1ccc(NC(=O)c2ccc(Cl)c(Cl)c2)cc1)C(F)(F)F (stereo unspecified) | -1.1 | 1.2% | -19.1% | 5.01µM* | -9.6
Cc1cc(-c2ccc(S(=O)(=O)Nc3ccc(Br)c(C)c3)s2)on1 | 10.9 | / | ? | ? | -19.7
COC(=O)C1=C(c2cccc(OCc3ccccc3)c2)C[C@@H]2CC[C@H]1N2C(=O)NCc1cccc(C(F)(F)F)c1 | 0.1 | -5.4% | -4.0% | 11.2µM* | 23.2
CCN(CCCl)c1cc(CN(C)C)cc(NC(=O)c2ccc(C(=O)Nc3cc(CN(C)C)cc(N(CC)CCCl)c3)cc2)c1 | -0.3 | -9.1% | 2.82µM* | ? | 5.2
Cn1nc(-c2ccccc2)nc2c(=O)n(C)c(=O)nc1-2 | 0.1 | / | / | / | /
COc1cc(CC(C)N)cc2c1OCO2 (stereo unspecified) | / | -5.6%[96 µM] | / | / | /
CC(C)CCC(=O)OC1CCC2C3CCC4=CC(=O)CC[C@]4(C)C3CC[C@]12C (stereo partly specified) | / | -3.5% | / | / | /
CN(C)c1nc(OCCNC(=O)COc2ccc(Cl)cc2Cl)nc(N2CCCCC2)n1 | 2.4 | -6.4% | -12.0% | 3.1% | -10.9
SMILES | TRPML1 agonist | GLP-1R agonist | GLP1R cytotox | GLP1R inv ag | TRPML1 inh
COc1ccc(CN2CCN(C(=O)COc3ccc4ccccc4c3)CC2)c(OC)c1 | 0.6 | -1.0% | -3.7% | 10µM* | 36.4
COc1ccc(CCNC(=O)COC(=O)Cc2ccccc2)cc1 | 0.2 | 2.8% | -2.7% | 0.7% | -8.8
CC1(C)CSC(=NCc2ccccc2)N1 | 91.4* | -6.0% | 1.8% | ? | 8.2
Clc1ccc2c(c1)C(OC1CN3CCC1CC3)c1ccccc1CS2 (stereo unspecified) | 3.7 | -20.4% | ? | 2.82µM* | 22.0
O=C1c2cccc3c(O)ccc(c23)C(=O)N1c1ccc(Cl)cc1 | 103.7* | -5.6% | 372.9% | ? | -8.2
COc1cc(CC(C)N)c(OC)cc1Br (stereo unspecified) | / | -4.0% | / | / | /
C=CCNc1nc(NCc2ccc(N(C)C)cc2)c2sc(-c3ccccc3)cc2n1 | -0.5 | -3.6% | ? | ? | /
Cc1ccccc1C(=O)Oc1cccc(Nc2ncnc3ccccc23)c1 | -0.1 | -15.8% | -25.1% | 11.2µM* | 0.1
CCOC(=O)C1(c2ccccc2)CCN(CC(=O)Nc2ccc(C)cc2)CC1 | 1.7 | 14.8% | -10.3% | 8.91µM* | 18.3
Cc1ccc2sc(N(CCCN(C)C)C(=O)CCS(=O)(=O)c3ccccc3)nc2c1C | 0.3 | -2.5% | ? | ? | 0.6
CC[C@@H](C(=O)[C@@H](C)[C@@H](O)[C@H](C)CCc1ccc(C)c(O)c1C(=O)O)[C@H]1O[C@](CC)([C@H]2CC[C@](O)(CC)[C@H](C)O2)C[C@@H]1C | ? | -11.2% | 10µM* | 10µM* | 16.6
Cc1ccc(NS(=O)(=O)c2c(F)cc(F)c(Cl)c2F)cc1S(=O)(=O)N1CCOCC1 | 0.0 | 4.1% | 10.2% | ? | -6.3
CN1CCN(CCOC2c3ccccc3CSc3ccc(Cl)cc32)CC1 (stereo unspecified) | -0.4 | 4.6% | ? | ? | -5.2
Cc1ccc(NC(=O)N(Cc2ccc3c(c2)OCO3)C2CCN(Cc3ccccc3)CC2)cc1C | 2.4 | / | -0.6% | ? | 2.0
CCOC(=O)C1(c2ccccc2)CCN(CCC(=O)Nc2ccc(OC)cc2)CC1 | 0.0 | 11.7% | -21.9% | ? | -3.0
CC(O)CN1CCN(CC(=O)[O-])CCN(CC(=O)[O-])CCN(CC(=O)[O-])CC1.[Gd+3] (stereo unspecified) | / | 0.8% | / | / | /
CS(=O)(=O)c1sc(C#N)c2c1C(=O)CC(c1ccccc1)C2 (stereo unspecified) | 0.2 | -10.5% | 11.2µM* | ? | -3.0
COC(=O)C1=C(c2ccc(F)cc2OCc2ccccc2)C[C@@H]2CC[C@H]1N2C(=O)NCc1ccccc1C(F)(F)F | 1.0 | 6.8% | -17.8% | 12.6µM* | 38.6
CCOc1cc(/C=C2\SC(=S)N(NC(=O)c3cccnc3)C2=O)ccc1O | 4.8 | 2.2% | 11.2µM* | 4.1% | -14.8
